# Reference: paper PMC12820563, “FoxP3 forms a head-to-head dimer in vivo and stabilizes its multimerization on adjacent microsatellites”
# The full ranking holds about 16,000 sequences; the median of “rpm ratio (pull-down/input)” is about 0.94, and the highest 2% start at about 1.7. This is one part of a sample in which the highest values are shown more often than they occur.
# Target: T1, MBP-FoxP1dN (Mus musculus, UniProt P58462 326-579)
# T1 sequence: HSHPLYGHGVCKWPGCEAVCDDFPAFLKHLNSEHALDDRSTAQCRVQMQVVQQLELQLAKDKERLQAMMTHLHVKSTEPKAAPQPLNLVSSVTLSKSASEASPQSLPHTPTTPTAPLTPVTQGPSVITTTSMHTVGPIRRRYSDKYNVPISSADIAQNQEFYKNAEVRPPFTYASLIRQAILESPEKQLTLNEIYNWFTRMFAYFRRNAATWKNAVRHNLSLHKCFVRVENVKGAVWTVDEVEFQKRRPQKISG
# Assay: PD-seq (MBP pull-down with sequencing); 20 mM Tris-HCl pH 7.5, 100 mM NaCl, 1.5 mM MgCl2, 0.4 uM protein, 0.1 uM dsDNA library, 30 min, room temperature, amylose pull-down; high values mean tight binding
# Settings: protein: recombinant; tags: His6-MBP; chain copies: 2; dsDNA, one strand shown
# Method in brief: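 Mouse FoxP3 or FoxP1 fragment lacking the N-terminus, His6-MBP-tagged and expressed in E. coli, was incubated at 0.4 µM with 0.1 µM Klenow-filled degenerate double-stranded DNA library for 30 min at room temperature in Tris pH 7.5 buffer with NaCl and MgCl2. Complexes captured on amylose resin were washed three times and their DNA sequenced on Illumina. Binding is reads-per-million enrichment of pull-down over input, replicates pooled.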
row,Sequence,binding signal
1,GATGATTGTTCTCCCAGCTGATGAATTGAGTCAATCGAGTAAACAAATTTTCCTAATCTTTCTGTTCAAGCGCCATCTAC,1.01 RPM ratio (pull-down/input)
2,GATGATTGTTCTCCCAGCTGATGAATTTCGGTTCTCGAGTAAACAAATTTTCCTAATCTTTCTGTTCAAGCGCCATCTAC,0.825 RPM ratio (pull-down/input)
3,GATGATTGTTCTCCCAGCTGATGAATTCTGACTTTCGAGTAAACAAATTTTCCTAATCTTTCTGTTCAAGCGCCATCTAC,0.897 RPM ratio (pull-down/input)
4,GATGATTGTTCTCCCAGCTGATGAATTTGTTATCTCGAGTAAACAAATTTTCCTAATCTTTCTGTTCAAGCGCCATCTAC,1.76 RPM ratio (pull-down/input)
5,GATGATTGTTCTCCCAGCTGATGAATTTCTATAATCGAGTAAACAAATTTTCCTAATCTTTCTGTTCAAGCGCCATCTAC,1.1 RPM ratio (pull-down/input)
6,GATGATTGTTCTCCCAGCTGATGAATTGGACGTGTCGAGTAAACAAATTTTCCTAATCTTTCTGTTCAAGCGCCATCTAC,0.855 RPM ratio (pull-down/input)
7,GATGATTGTTCTCCCAGCTGATGAATTTACACAATCGAGTAAACAAATTTTCCTAATCTTTCTGTTCAAGCGCCATCTAC,1.87 RPM ratio (pull-down/input)
8,GATGATTGTTCTCCCAGCTGATGAATTCCTAATATCGAGTAAACAAATTTTCCTAATCTTTCTGTTCAAGCGCCATCTAC,1.07 RPM ratio (pull-down/input)
9,GATGATTGTTCTCCCAGCTGATGAATTCACCACATCGAGTAAACAAATTTTCCTAATCTTTCTGTTCAAGCGCCATCTAC,1.12 RPM ratio (pull-down/input)
10,GATGATTGTTCTCCCAGCTGATGAATTGTCCTCCTCGAGTAAACAAATTTTCCTAATCTTTCTGTTCAAGCGCCATCTAC,1.03 RPM ratio (pull-down/input)
11,GATGATTGTTCTCCCAGCTGATGAATTGTGTTATTCGAGTAAACAAATTTTCCTAATCTTTCTGTTCAAGCGCCATCTAC,2.18 RPM ratio (pull-down/input)
12,GATGATTGTTCTCCCAGCTGATGAATTTATTTAGTCGAGTAAACAAATTTTCCTAATCTTTCTGTTCAAGCGCCATCTAC,1.76 RPM ratio (pull-down/input)
13,GATGATTGTTCTCCCAGCTGATGAATTTGTAATATCGAGTAAACAAATTTTCCTAATCTTTCTGTTCAAGCGCCATCTAC,1.36 RPM ratio (pull-down/input)
14,GATGATTGTTCTCCCAGCTGATGAATTCCTTGTGTCGAGTAAACAAATTTTCCTAATCTTTCTGTTCAAGCGCCATCTAC,0.961 RPM ratio (pull-down/input)
15,GATGATTGTTCTCCCAGCTGATGAATTTCCAATGTCGAGTAAACAAATTTTCCTAATCTTTCTGTTCAAGCGCCATCTAC,0.862 RPM ratio (pull-down/input)
16,GATGATTGTTCTCCCAGCTGATGAATTACCAATTTCGAGTAAACAAATTTTCCTAATCTTTCTGTTCAAGCGCCATCTAC,1.13 RPM ratio (pull-down/input)

row,Sequence,binding signal
1,GATGATTGTTCTCCCAGCTGATGAATTACTGACCTCGAGTAAACAAATTTTCCTAATCTTTCTGTTCAAGCGCCATCTAC,0.91 RPM ratio (pull-down/input)
2,GATGATTGTTCTCCCAGCTGATGAATTCCTATCTTCGAGTAAACAAATTTTCCTAATCTTTCTGTTCAAGCGCCATCTAC,0.802 RPM ratio (pull-down/input)
3,GATGATTGTTCTCCCAGCTGATGAATTCTGTTTCTCGAGTAAACAAATTTTCCTAATCTTTCTGTTCAAGCGCCATCTAC,1.14 RPM ratio (pull-down/input)
4,GATGATTGTTCTCCCAGCTGATGAATTTGGTTGTTCGAGTAAACAAATTTTCCTAATCTTTCTGTTCAAGCGCCATCTAC,1.29 RPM ratio (pull-down/input)
5,GATGATTGTTCTCCCAGCTGATGAATTTTTATTGTCGAGTAAACAAATTTTCCTAATCTTTCTGTTCAAGCGCCATCTAC,2.51 RPM ratio (pull-down/input)
6,GATGATTGTTCTCCCAGCTGATGAATTACTTTGCTCGAGTAAACAAATTTTCCTAATCTTTCTGTTCAAGCGCCATCTAC,1.02 RPM ratio (pull-down/input)
7,GATGATTGTTCTCCCAGCTGATGAATTTCCTGACTCGAGTAAACAAATTTTCCTAATCTTTCTGTTCAAGCGCCATCTAC,0.753 RPM ratio (pull-down/input)
8,GATGATTGTTCTCCCAGCTGATGAATTGGTGTGGTCGAGTAAACAAATTTTCCTAATCTTTCTGTTCAAGCGCCATCTAC,1.04 RPM ratio (pull-down/input)
9,GATGATTGTTCTCCCAGCTGATGAATTGAGTGATTCGAGTAAACAAATTTTCCTAATCTTTCTGTTCAAGCGCCATCTAC,0.981 RPM ratio (pull-down/input)
10,GATGATTGTTCTCCCAGCTGATGAATTACACTCGTCGAGTAAACAAATTTTCCTAATCTTTCTGTTCAAGCGCCATCTAC,1.15 RPM ratio (pull-down/input)
11,GATGATTGTTCTCCCAGCTGATGAATTTCTTTGGTCGAGTAAACAAATTTTCCTAATCTTTCTGTTCAAGCGCCATCTAC,0.881 RPM ratio (pull-down/input)
12,GATGATTGTTCTCCCAGCTGATGAATTGAGTGACTCGAGTAAACAAATTTTCCTAATCTTTCTGTTCAAGCGCCATCTAC,0.833 RPM ratio (pull-down/input)
13,GATGATTGTTCTCCCAGCTGATGAATTGGGTCCTTCGAGTAAACAAATTTTCCTAATCTTTCTGTTCAAGCGCCATCTAC,0.85 RPM ratio (pull-down/input)
14,GATGATTGTTCTCCCAGCTGATGAATTATGTATATCGAGTAAACAAATTTTCCTAATCTTTCTGTTCAAGCGCCATCTAC,1.79 RPM ratio (pull-down/input)
15,GATGATTGTTCTCCCAGCTGATGAATTCTTTGCATCGAGTAAACAAATTTTCCTAATCTTTCTGTTCAAGCGCCATCTAC,1.26 RPM ratio (pull-down/input)
16,GATGATTGTTCTCCCAGCTGATGAATTTGACGAATCGAGTAAACAAATTTTCCTAATCTTTCTGTTCAAGCGCCATCTAC,0.846 RPM ratio (pull-down/input)
